# Results from PubChem BioAssay AID445 (National Center for Advancing Translational Sciences (NCATS), 2006).
# About 40 (0.04%) of roughly 110,000 compounds were called active. About 22% were inconclusive and are not listed. The call rests on the fitted dose curve; in most records, active means well fitted curve in the direction sought with a large enough effect in the signal ratio (not every such curve was filed as active); inconclusive means small, poorly fitted or top-dose-only effect, or a change in a side signal; inactive means flat fitted curve, though single readings scatter; the % refers to the signal ratio. The list comes from a sample in which actives are over-represented; it also holds similar structures and randomly drawn compounds.
# Assay: IkB Signaling;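 on IkBa stabilization activation: 0% = basal untreated cells and 100% = reference inhibitor full response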
# Conditions: ABC-DLBCL IkBa-CBG/CBR dual luciferase ratio, 4 h; series mostly up to 57.1 µM; IkBa stabilization activation: at the top concentration
# Source text: NIH Molecular Libraries Screening Centers Network [MLSCN]
# NIH Chemical Genomics Center [NCGC]
# Nuclear factor kappa-B (NF-kappa-B) plays an important role in normal B cell development and survival. Diffuse large B cell lymphoma (DLBCL) is the most commonly observed type of non-Hodgkin's lymphoma. Gene expression analysis has identified an activated B cell-like subtype of DLBCL (ABC-DLBCL) which expresses known NF-kappa-B target genes. […] However, targets upstream of IKK have been largely unexplored and so nodes upstream of IKK in the NF-kappa-B pathway remain untested due to the lack of chemical probes.
# A cell-sensor assay for I-kappa-B-alpha stabilization was developed with NIH investigator Dr. R. Eric Davis in Dr. Louis M. Staudt's laboratory. The assay uses green (CBG68) and red (CBR) emitting beetle luciferases [Chroma-Glo(TM) developed by Promega Corp.] where the green luciferase is fused to I-kappa-B-alpha and the red luciferase is present in its native state. Both luciferase genes are stably present in the OCI-Ly3 human ABC DLBCL cell line, but their expression is under the control of tetracycline-inducible promoters. Following the addition of doxycycline to induce expression of the luciferases, the green luminescence in control cultures rises only slowly because the CBG fusion partner I-kappa-B-alpha is targeted by IKK activity for rapid degradation. In contrast, green luminescence rises rapidly in the presence of proteasome inhibitors or IKK inhibitors. The rise in red luminescence of CBR is not affected by proteasome or IKK inhibitors, and serves as normalization for cell number and nonspecific effects. Compounds were screened as a concentration-titration series that ranged from 57 uM to 0.7 nM.
# NCGC Assay Protocol Summary:
# Cells were seeded in 1536-well plates at 5000 cells/3ul in IMDM medium containing 0.5% FBS, w/o phenol red, L-glutamine, 25 mM HEPES, 3 mg/ml sodium bicarbonate. After centrifugation for 1 min. at 1000 rpm, 23 nl of compounds or DMSO were delivered to each well using a pin tool. Then 1ul 80ng/ml doxycycline was dispensed into white solid 1536-well plates and the plates were incubated at 37C/5% C02 in a cell incubator for 4 hrs. Then 4 ul Chroma-Glo luminescent substrate mix (Promega) was added to each well. The plate was incubated at R.T. for 10-15 min. The plates were measured on a ViewLux plate reader for green luminescence (540/20 nm filter) and red luminescence (618/8 nm filter). The green and red luminescent signals were corrected for red and green luminescence filter overlap using previously determined filter calibration constants (determined using the procedure outlined in the Promega Technical Manual). The %Activity was determined from the ratio of corrected green/red luminescent values. Green luminescent and ratio %Activity was determined by normalizing to the difference in signal between basal cells (0% Activity) and cells incubated with 10 uM of the proteasome inhibitor MG-132 (100% Activity). Red luminescent %Activity was normalized to the difference between red luminesence in basal cells (0%Activity) and zero luminescence (-100% Activity).
# Concentration-response curves were fitted to the signals arising from the green luminescence (I-kappa-B-alpha-luciferase fusion; IkB-luc) and the red luminescence (unfused luciferase; luc) as well as the calculated ratio. The concentration-effect curves were then classified based on curve quality (r2), response magnitude and degree of measured activity. Compounds were then categorized based on their concentration-response curves for all three datasets (Ikb-luc, luc and ratio).
# Keywords: IKK, I-kappa-B, IkB, IkBa, cytotoxicity, luminescence, MLSMR, MLSCN, NIH Roadmap, qHTS, NCGC
# Potency means the concentration at half of the fitted maximal effect.
Structure (SMILES),IkBa stabilization activation,Potency
NC(=O)C1CCN(C(=O)c2cccc(NC(=O)c3nsc4ccccc34)c2)CC1,-1.38% (inactive),
COc1ccc(C)cc1-n1c(-c2ccc(C)cc2)cc2c1CC(C)(C)CC2=O,1.22% (inactive),
COC(=O)c1ccccc1NC(=O)c1cnn(-c2ccc(F)cc2)c1-n1cccc1,27.9% (inactive),
Cc1cc(C)cc(OCC(=O)Nc2c(C(=O)c3ccccc3)oc3ccccc23)c1,-1.32% (inactive),
Cc1cccc(NC(=O)CSc2nc3c([nH]c4ccccc43)c(=O)n2-c2cc(C)cc(C)c2)c1,-1.03% (inactive),
Cc1cccc(Cn2c(=O)n(CCC(=O)NCCc3ccc(Cl)cc3)c(=O)c3sccc32)c1,0.608% (inactive),
Cc1cccc(NC(=O)CSc2nc3c(oc4ccccc43)c(=O)n2-c2ccc(F)cc2)c1,-0.455% (inactive),
CC1CCN(S(=O)(=O)c2ccc3c(c2)N(CC(=O)NCc2ccccc2Cl)C(=O)CO3)CC1,2.09% (inactive),
O=C1C(c2[nH]c3ccccc3c2O)=Nc2ccccc21,,2510 nM (active)
Fc1ccc(-n2ncc3c(Nc4ccc(Oc5ccccc5)cc4)ncnc32)cc1,-0.511% (inactive),
Cc1ccc(C)c(NC(=O)C2CCCN(S(=O)(=O)c3cn(C)cn3)C2)c1 (stereo not drawn),1.43% (inactive),
COc1cc(NC(=O)C2=CC(c3ccco3)=NS(=O)(=O)N2C)cc(OC)c1OC,1.1% (inactive),
COc1ccc(-c2nn(CC(=O)NC3CCCC3)c3c2cnc2ccc(F)cc23)cc1,-3.12% (inactive),
COc1cccc(NC(=O)CN2C(=O)c3ccccc3Sc3ncccc32)c1,4.99% (inactive),
O=C(Nc1ccc(-c2nc3cc(NC(=O)c4ccccc4Cl)ccc3o2)cc1)c1ccccc1Cl,4.54% (inactive),
CCOC(=O)c1c(NC(=O)/C=C/c2ccc(OC)cc2)sc2c1CCC(C)C2 (stereo not drawn),1.01% (inactive),
COC(=O)c1ccc(NC(=O)CCc2c(C)nn(-c3ccc(N4CCCC4)nn3)c2C)cc1,1.12% (inactive),
Cc1ccc(CNC(=O)CCC(=O)N2Cc3ccccc3Oc3ncccc32)cc1,2.77% (inactive),
Cc1ccc2oc(=O)c3cnn(CC(=O)NCc4ccccc4Cl)c3c2c1,0.266% (inactive),
CCC1CCCCN1Cc1c(O)ccc2c(=O)c(Oc3ccccc3Cl)c(C(F)(F)F)oc12 (stereo not drawn),6.03% (inactive),
CCOc1ccc(N2CC(C)Cn3c2nc2c3c(=O)n(Cc3c(F)cccc3Cl)c(=O)n2C)cc1 (stereo not drawn),-0.396% (inactive),

Structure (SMILES),IkBa stabilization activation,Potency
CCn1c2c(c(=O)n3ncc(C(=O)N4CCN(c5ccccc5)CC4)c13)CN(Cc1ccc(OC)cc1)CC2,1.86% (inactive),
COc1ccc(NS(=O)(=O)c2cc3c(cc2C)N(C(C)=O)CCO3)cc1,12.8% (inactive),
CCc1ccc(NC(=O)CN2C(=O)CCSc3ccc(S(=O)(=O)N4CCCC4)cc32)cc1,1.01% (inactive),
CCOc1ccccc1NC(=O)Cn1c(=O)n(Cc2ccco2)c(=O)c2sc3ccccc3c21,4.55% (inactive),
CC(C)OCCCn1c(SCC(=O)c2ccccc2)nc2c(sc3ccccc32)c1=O,-0.853% (inactive),
CCOC(=O)c1ccc(-c2ccc(/C=C(\C#N)C(=O)Nc3ccc(C)cc3)o2)cc1,-0.769% (inactive),
CC(C)(C)OC(=O)N1CCC(c2c(C(=O)N3CCc4ccccc4C3)cnn2-c2ccc(F)cc2)CC1,0.532% (inactive),
COc1ccc(-c2onc(C)c2C)cc1S(=O)(=O)NCc1cccs1,-1.8% (inactive),
CCOc1ccc2nc(N3CCCC(C(=O)Nc4cc(C)ccc4C)C3)sc2c1 (stereo not drawn),-0.374% (inactive),
Cc1ccc(CNC(=O)CSC2=Nc3ccccc3C3=NC(C)C(=O)N23)cc1 (stereo not drawn),0.839% (inactive),
CCN1CCN(c2ncc3c(n2)CC(c2ccccc2O)CC3=O)CC1 (stereo not drawn),0.899% (inactive),
O=C(COc1ccccc1F)OCc1cc(=O)n2nc(C3CCCCC3)sc2n1,2.16% (inactive),
O=C(CCc1nc(CN2CCN(S(=O)(=O)c3ccc(Cl)cc3)CC2)no1)N1CCCCC1,1.11% (inactive),
Cc1ccc(F)cc1S(=O)(=O)N1CCC(c2nc3ccccc3s2)CC1,1.9% (inactive),
O=C(Nc1cccc2cccnc12)c1cccc2c(Br)cccc12,-3.7% (inactive),
CCc1nn(CC(=O)Nc2cc(C)cc(C)c2)c(=O)c2cc3sccc3n12,-1.09% (inactive),
Cc1cc(C)c2oc(C(=O)Nc3ccc(S(=O)(=O)N4CCCCCC4)cc3)cc(=O)c2c1,2.05% (inactive),
Cc1cccc(Nc2cc(C)nc(-n3nc(C)cc3C)n2)c1,-1.06% (inactive),
Cc1cc(OC(C)C(=O)Nc2sc3c(c2C(N)=O)CCCC3)ccc1Cl (stereo not drawn),-3.34% (inactive),
O=C(NCCc1ccccc1)C(=O)NCC(c1ccco1)S(=O)(=O)c1ccccc1 (stereo not drawn),-1.39% (inactive),
CCOC(=O)c1ccc(NC(=O)c2c(NCc3cccc(OC)c3)sc3c2CCC3)cc1,-1.01% (inactive),

Structure (SMILES),IkBa stabilization activation,Potency
CC(=O)c1ccc(NC(=O)COc2ccccc2-c2nc(-c3ccccc3)no2)cc1,-2.41% (inactive),
COc1ccc(NC(=O)C2CCN(c3ccc(Sc4ccc(C)cc4)nn3)CC2)c(OC)c1,0.374% (inactive),
CCN1CCN(CCCNC(=O)c2cnn(-c3ccc(C)cc3C)c2C2CCN(C(=O)OC(C)(C)C)CC2)CC1,1.54% (inactive),
Cc1cccc(-c2nc(SCc3ccc(Br)cc3)n3[nH]c(=O)cc3n2)c1,-5.03% (inactive),
CCc1cc2c(cc3c(=O)n(CC(=O)N4CCN(c5cc(Cl)ccc5C)CC4)ncn32)s1,-1.17% (inactive),
COc1ccccc1NC(=O)C1=C(C)Nc2ncnn2C1c1sccc1C (stereo not drawn),0.985% (inactive),
CCCNC(=O)C(CC)n1nc(CC)n2c(cc3oc(C)cc32)c1=O (stereo not drawn),-2.46% (inactive),
Cc1cccc(CSc2ccc(-c3cccs3)nn2)c1,-2.49% (inactive),
Cc1csc2nc(COC(=O)c3ccccc3NC(=O)c3ccccc3Cl)cc(=O)n12,2.09% (inactive),
CCc1ccccc1NC(=O)c1ccc2c(c1)CCN2S(C)(=O)=O,1.19% (inactive),
CCOc1ccccc1C(=O)NC1(C(F)(F)F)C(=O)Nc2c1c(=O)[nH]c(=O)n2-c1ccc(F)cc1 (stereo not drawn),-1.66% (inactive),
COc1ccccc1NC(=O)CN1C(=O)c2ccccc2Sc2ccc(C(=O)N3CCCC3)cc21,12.1% (inactive),
COc1cc(NC(=O)NCC2CCN(Cc3ccc(C)cc3)CC2)cc(OC)c1OC,2.66% (inactive),
COc1ccc(N2CCN(C(=O)c3ccc4c(Cl)c5c(nc4c3)CCCC5)CC2)cc1,0.102% (inactive),
CCc1ccccc1NC(=O)c1ccc2nc(CCc3ccccc3)oc2c1,3.24% (inactive),
Cc1ccccc1OCC(=O)Nc1c(C(=O)Nc2ccccc2F)oc2ccccc12,-0.867% (inactive),
COc1ccc(NC(=O)C2CCCN(S(=O)(=O)c3cccc4nonc34)C2)cc1Cl (stereo not drawn),1.73% (inactive),
COc1ccc(C2C(=O)N(C3CCCCC3)CC(=O)N2Cc2ccccc2Cl)cc1OC (stereo not drawn),-0.663% (inactive),
COc1ccc(C2NC(=O)N(C)C3=C2C(=O)N(c2ccc(C(=O)O)cc2)C3)cc1 (stereo not drawn),-0.8% (inactive),
O=C(NCCc1ccccc1)c1ccc2c(c1)N(Cc1ccccc1)C(=O)c1ccccc1S2(=O)=O,-2.13% (inactive),
COCCCNC(=O)c1c(NC(=O)c2cc(=O)c3cc(C)c(C)cc3o2)sc2c1CCCC2,-1.3% (inactive),
